PubChem BioAssay AID1822 (The Scripps Research Institute Molecular Screening Center, 2009)
Hit rate of the full screen: of about 290,000 compounds, about 3,500 (1.2%) were called active. This is one part of a sample in which actives are shown more often than they occur. Values without a mark were called inactive.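 How the source made its calls: active means inhibition above the campaign mean inhibition over all tested compounds plus 3 SD (cut at about 28% in these data); inactive means the rest.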

System: M18 aspartyl aminopeptidase (Plasmodium falciparum 3D7)
Assay: PfM18AAP inhibitors, malaria aminopeptidase, primary screen, biochemical, QFRET, recombinant enzyme (AID 1822);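 further: 0% = plate median of test compound wells and 100% = 2 mM ZnCl2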
Details: H-Glu-NHMec fluorogenic cleavage, at 7.35 µM, hits give high values

Compound | inhibition
O=C(N/C(=C\c1ccc([N+](=O)[O-])cc1)C(=O)N1CCOCC1)c1cccc(Br)c1 | 0.07%
COc1cc(/C=N/Nc2nn3cnnc3c3ccccc23)cc(OC)c1OC | 43.6% (active)
O=C(NCc1ccncc1)C1CCN(C(=O)c2cccc(Cl)c2)CC1 | -1.77%
COc1cccc(/C=N/Nc2ncc(C(F)(F)F)cc2Cl)c1O | 12.8%
CC(=O)N1CCN(CC(c2ccccc2)c2ccccc2)CC1 | -8.35%
COc1ccc(/C=N/Nc2nc3ccccc3o2)cc1OC | 56.5% (active)
CC(C)c1c(C(=O)N/N=C/c2ccccc2C(=O)O)nnn1-c1nonc1N | 2.33%
O=C(Nc1cccc(O)c1)c1ccc(C(=O)c2ccccc2)o1 | -0.92%
CC(C)Cn1c(=O)c2ccccc2n2c(CCC(=O)NCc3ccccn3)nnc12 | -6.62%
N#Cc1ccc(C(c2nnnn2CCc2ccccc2)N2CCCCCC2)cc1 (configuration not stated) | -9.05%
O=C1CCN(CCCc2ccccc2)CCN1CCO | 10.1%
COc1ccc(C)cc1Nc1nc(C)nc2c1oc1ccccc12 | 2.6%
Cc1cc2c(C)nc(N/N=C/c3ccccc3)nc2o1 | 37.1% (active)
OCCN1CCN(c2nnc(-c3ccccc3)c3ccccc23)CC1 | 4.34%
Cc1c(Cl)cccc1NC(=O)[C@@]1(CC(=O)O)CC(/C=C/c2ccccc2)=NO1 | -3.65%
CN(C)c1ccc(-c2nnc(-c3cccnc3)o2)cc1 | 10.3%
Cc1nccn1CC(=O)N/N=C/c1ccc(O)c(O)c1 | 59.7% (active)
Oc1ccc(Cl)cc1/C=N/c1nc2ccccc2[nH]1 | 0.82%
CSc1nccc(NC(=O)c2ccc(C(C)(C)C)cc2)n1 | -0.09%
CC(C)c1ccc(NC(=S)NNc2ccc(Cl)c(C(=O)O)c2)cc1 | 39.9% (active)
O=C(CCc1nnc2ccc(NCc3ccco3)nn12)Nc1cc(F)ccc1F | 26%
CC(=O)Nc1ccc(NC(=O)CC2CCCC2)cc1 | -1.31%
CC1CCC2(CC1)NC(=O)N(Cc1nnc(-c3cccs3)o1)C2=O (configuration not stated) | -3.12%
COc1cccc(C(=O)Nc2nnc(S(=O)(=O)N(C)c3ccccc3)s2)c1 | -1.4%
O=c1c(/C=N/O)coc2ccc(Cl)cc12 | 8.13%

Compound | inhibition
CC(=O)c1ccc(NC(=O)CCc2nnc3ccc(NCc4ccco4)nn23)cc1 | 46.3% (active)
O=C(Nn1c(-c2ccccc2)nc2ccccc2c1=O)c1ccc([N+](=O)[O-])cc1 | -0.32%
CCOc1cccc(/C=N/NC(=S)NCCN2CCOCC2)c1O | 37.6% (active)
C=CCn1c(SCc2ccccc2)nc2c1c(=O)[nH]c(=O)n2C | -4.12%
CC(C)C1N=C2c3ccccc3N=C(SCC(=O)c3ccc(O)c(O)c3)N2C1=O (configuration not stated) | 55.1% (active)
CCCCNC(=O)C1CCC(=O)N1CCc1ccccc1 (configuration not stated) | -7.08%
Cc1csc(=NC(=O)c2ccccc2)n1CCO | 4.05%
CCOC(=O)CSc1nnc(NC(=O)C2CC(=O)N(c3ccc(F)cc3)C2)s1 (configuration not stated) | -0.3%
O=[N+]([O-])c1ccc(N2CCN(c3ccc(O)cc3)CC2)c(Cl)c1 | 36% (active)
O=C(c1cnn(-c2ccc(Cl)cc2)c1)c1ccccc1O | -0.75%
CCc1ccc(C(=O)COC(=O)c2ccco2)cc1 | 1.62%
C/C(=C\C(=O)c1ccccc1)Nc1cccc(O)c1 | 31% (active)
O=C(CCc1ccccc1)Nc1ncc([N+](=O)[O-])s1 | 4.6%
COc1ccc(C(=O)NNC(=O)c2cnccn2)cc1[N+](=O)[O-] | 28.7% (active)
O=C(NCCO)C(=O)NCC(c1ccc2c(c1)OCO2)N1CCN(c2ccc(F)cc2)CC1 (configuration not stated) | 2.98%
Cc1cccc(C(=O)NC(=S)N(C)C2CCCCC2)c1 | 7.02%
Oc1ccc(N2CCN(C(=S)NCc3ccccc3)CC2)cc1 | 36.6% (active)
Cc1ccc(NC(=O)c2c(NC(=O)CCC(=O)O)sc3c2CCCCC3)cc1 | 36.1% (active)
CNC(=O)c1c(NC(NC(=O)c2ccco2)C(=O)c2ccc(Cl)cc2)sc2c1CCCC2 (configuration not stated) | 35% (active)
O=c1[nH]c2ccccc2n2c(-c3ccccc3)nnc12 | 33.2% (active)
Cc1cc(C)nc(NS(=O)(=O)c2ccc(N3C(=O)C4CCCCC4C3=O)cc2)n1 (configuration not stated) | -7.47%
O=C(c1ccc[nH]c1=S)N1CCN(S(=O)(=O)c2ccc(Br)cc2Cl)CC1 | 29.6% (active)
Cc1ccc(/C=N/NC(=S)Nc2cccc(S(=O)(=O)N(C)C)c2)o1 | 9.59%
O=C(Nc1ccccc1Cl)Nn1cnnc1 | 77.6% (active)
Cc1cc(C)nc(Nc2n[nH]c(-c3ccccc3N)n2)n1 | -3.26%

Compound | inhibition
CN(Cc1ccccc1)C(=O)CSc1nc2ccccc2[nH]1 | 7.79%
CSc1ccc(S(=O)(=O)NCc2ccc(Cl)cc2)cc1 | 5.25%
Cc1cc(-c2ccc(/C=N/n3cnnc3)o2)c([N+](=O)[O-])cc1C | 44.5% (active)
Cc1ncc(CC(=O)n2cc(C(=O)c3cc(Cl)ccc3O)cn2)s1 | 29.3% (active)
O=c1c2ccccc2[nH]c(=S)n1CCN1CCC(=C(c2ccc(F)cc2)c2ccc(F)cc2)CC1 | -3.53%
Cc1ccnc(NC(=O)C2CCN(S(=O)(=O)c3c(C)c(C)cc(C)c3C)CC2)c1 | 3.42%
Cc1ccc2c(c1)N(CC(=O)N1CCOCC1)C(=O)CO2 | -1.57%
COc1ccc(C(=O)NC(=S)NNC(=O)c2c(-c3ccccc3)noc2C)cc1 | 5.86%
COc1cccc(OCC(=O)NNC(=O)c2cnccn2)c1 | 0.44%
CC(C)=C(NC(=O)c1ccccc1)C(=O)N/N=C(\C)c1ccccc1O | -2.21%
O=C(O)c1ccccc1-c1ccccc1C(=O)Nc1ccccc1Br | -9.93%
CCOc1ccc(/C=N/NC(=O)CSc2ccccn2)cc1O | -7.37%
CC(C)CNC(=O)C(=O)Nc1ccc(N(C)C)cc1 | 5.25%
Cc1cc(=O)n2nc(N3CCCC(C(=O)NCc4cccc(Cl)c4)C3)sc2n1 (configuration not stated) | 0.59%
O=C(NC(=S)Nc1ccc(S(=O)(=O)N2CCOCC2)cc1)c1ccccc1[N+](=O)[O-] | 2.44%
C[C@H](NC(=O)c1nc[nH]c1C(=O)NCC(=O)OC(C)(C)C)c1ccccc1 | 1.03%
Cc1ccc(C)c(NC(=O)CCC(=O)N/N=C2/CC(=O)CC(C)(C)C2)c1 | -1.68%
CCOC(=O)[C@H]1[C@H]2COc3cc(OC)ccc3[C@@H]2N2C(=O)N(c3ccc(Br)cc3)C(=O)[C@@]12C | 8.12%
COc1ccccc1OCc1nc2ccccc2s1 | 2.93%
Cc1ccsc1C(=O)N[C@@H](C)c1nnc2ccccn12 | -8.31%
Cc1ccc(C(=O)N/C(=C\c2ccco2)C(=O)N2CCSCC2)cc1C | -11%
COc1cccc(CN2CCN(Cc3ccc4cccc(F)c4n3)CC2CCO)c1 (configuration not stated) | 2.05%
Cc1cc(/C=N/Nc2ccc([N+](=O)[O-])cn2)c(C)n1-c1cccc(C(=O)O)c1 | 50.7% (active)
COC(=O)/C=C\C(=O)Nc1cccc([N+](=O)[O-])c1 | -7.77%
O=C(Nc1cccc(Cl)c1)C1CCCN(c2cnccn2)C1 (configuration not stated) | -0.72%

Compound | inhibition
COc1ccc(C(=O)CSc2nnc(COc3ccccc3)n2Cc2ccco2)cc1 | -6.68%
CCOc1ccc(-n2c(O)c(/C=N/c3ccnn3Cc3ccncc3)c3ccccc3c2=O)cc1 | 5.65%
COc1cc(Cl)ccc1OCc1cc(C(=O)N2CC[C@@H]3CCCC[C@H]3C2)no1 | -8.61%
Cc1nc2sc(C(=O)c3ccccc3)c(N)c2c2c1CCCC2 | 1.45%
O=C(Nc1cccnc1)c1cc(Cl)ccc1Cl | -0.24%
CCc1ccc(C(CNc2nc(C(F)(F)F)nc3ccccc23)N(C)C)cc1 (configuration not stated) | 2.51%
Nc1ccc(C(=O)Nc2ccccc2N)cc1 | -8.23%
COc1ccc(C(C(=O)NC(C)(C)C)N(Cc2ccc(F)cc2)C(=O)CCC(=O)Nc2cc(C)on2)cc1 (configuration not stated) | -7.57%
CCCC(C(=O)NC1CCCC1)N(C(=O)Cn1nnc(-c2ccc(C)o2)n1)c1cccc(O)c1 (configuration not stated) | -0.55%
O=C(N/N=C/c1c[nH]c2ccccc12)c1cc2ccccc2o1 | -7.84%
CCOc1ccc(/C=N\NC(=O)c2c(C)nc3cc(C)ccn23)cc1 | -0.74%
CSc1nnc(NC(=O)c2nc(S(=O)(=O)Cc3ccc(C)cc3)ncc2Cl)s1 | -15.5%
Cc1ccc2c(c1)c1ncnc(N3CCc4ccccc4C3)c1n2C | -0.51%
Cc1cnc(NC(=O)CSc2nnc(C)s2)s1 | -8.35%
Cc1cccn2c(=O)c3cc(C(=O)NCC4CCCO4)c(=N)n(Cc4ccc(F)cc4)c3nc12 (configuration not stated) | 5.3%
c1ccc2c(c1)OCC(c1nn3cnnc3s1)O2 (configuration not stated) | 55.2% (active)
Oc1ccc(Br)cc1C=Nc1ccc2[nH]ncc2c1 | 4.29%
Cc1cc(C(=O)N/N=C/c2ccc(O)c([N+](=O)[O-])c2)c(C)n1-c1ccc(F)cc1 | 1.56%
Cn1cc[n+](C)c1COc1ccc(C=O)cc1 | -14%
N#C/C(=C\c1ccc(-c2cccc([N+](=O)[O-])c2)o1)C(=O)NCCN1CCOCC1 | 2.81%
Cc1cc(C)nc(Nc2cc([N+](=O)[O-])ccc2C)n1 | -2.82%
O=C(CSc1nc2ccccc2[nH]1)Nc1nc(-c2ccccc2)c(-c2ccccc2)o1 | 1.21%
